Source: PubChem BioAssay (NCI)
Where “and” joins values, the source holds several entries; their conditions need not be identical. Identical values can stand only once. About 79,000 compounds went through this panel and 15% of them were active in at least one assay; those are over-represented in the sample as a whole. Cut-off read from the data, not from the text of the source: active = growth inhibition above about 70%; inactive = the rest.

Tests used:
[1] = NCI Yeast Anticancer Drug Screen. Data for the rad50 strain (AID 155);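 note: 0% = growth of vehicle-only cultures of the same strain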; details: S. cerevisiae rad50 strain growth inhibition; at 50.0 µM; hits give high values
Summary of the method: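 Yeast carrying a defined DNA repair defect were exposed to test compounds, and growth was compared with vehicle-treated controls to give percent inhibition.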

[2] = NCI Yeast Anticancer Drug Screen. Data for the mec2-1 strain (AID 157); details: S. cerevisiae mec2-1 strain, at 50.0 µM, hits give high values
Summary of the method: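 Each compound was tested on mec2-1 yeast, a strain altered in DNA damage repair or cell cycle control. Growth inhibition is reported relative to vehicle.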

[3] = NCI Yeast Anticancer Drug Screen. Data for the sgs1 mgt1 strain (AID 161);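 note: 0% = growth of cultures given vehicle only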; details: S. cerevisiae sgs1 mgt1 strain, at 50.0 µM, hits give high values
Summary of the method: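 Test agents were incubated with a DNA-repair-mutant yeast strain. Growth was then read and compared against vehicle-treated controls.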

[4] = NCI Yeast Anticancer Drug Screen. Data for the cln2 rad14 strain (AID 165);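 note: 0% = growth equal to vehicle treated cultures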; details: S. cerevisiae cln2 rad14 strain, at 50.0 µM, hits give high values
Summary of the method: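 Test compounds were added to cln2 rad14 yeast cultures; inhibition of growth was then determined by comparison with vehicle treatment.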

[5] = NCI Yeast Anticancer Drug Screen. Data for the bub3 strain (AID 167); details: S. cerevisiae bub3 mutant strain, at 50.0 µM, hits give high values
Summary of the method: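 Compounds were applied to a genetically altered yeast strain carrying a cell-cycle control defect. Growth inhibition was scored against vehicle-treated controls.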

[6] = NCI Yeast Anticancer Drug Screen. Data for the mlh1 rad18 strain (AID 175); details: S. cerevisiae mlh1 rad18 strain growth inhibition; at 50.0 µM; hits give high values
Summary of the method: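 Inhibition values reflect reduced growth of mutant yeast versus vehicle-treated controls following compound exposure; the mutations affect DNA damage repair.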

Measured: growth inhibition

CCCC1NCCOC1(O)c1ccccc1 (configuration not stated)
inactive: [1] -11.2% | [2] -8.35% | [3] -1% | [4] -16.4% | [5] 3.35% | [6] -33.8%

Cc1ccc2ccccc2c1
inactive: [1] 3.9% | [2] -14.5% | [3] -6.05% | [4] -3.05% | [5] 2.4% | [6] -7.35%

COc1cc(OC)cc(C(=O)Cc2c(C(=O)c3ccccc3)c3ccccc3n2C(=O)c2ccccc2)c1
inactive: [1] -5.5% | [2] -6% | [3] 0.1% | [4] -50.3% | [5] -2.15% | [6] 3.2%

Clc1cc[c]([Pb]([Cl])([Cl])[c]2ccc(Cl)cc2)cc1
inactive: [1] 22.9% | [2] 17% | [3] 27.9% | [4] 52.2% | [5] 36.5% | [6] 13.7%

COc1ccc(N=NC(=O)NC(CC(C)C)C(=O)NCC(=O)O)cc1 (configuration not stated)
inactive: [1] -0.8% | [2] 2.45% | [3] 10.4% | [4] 28.8% | [5] 5.35% | [6] 5.35%

C/C(=N\N(C)C)C(CN1CCCCC1)C(c1ccccc1)c1c(O)c2ccccc2oc1=O (configuration not stated)
inactive: [1] -1.35% | [2] -30.2% | [3] -6.15% | [4] 4.8% | [5] 30.1% | [6] -9%

CC(C)N(N=O)C(C)C
inactive: [1] 13.7% | [2] -4.6% | [3] 6.85% | [4] 1.9% | [5] 0.95% | [6] 16.5%

Nc1nc(N)[nH]c(=O)n1
inactive: [1] -20.1% | [2] -12.5% | [3] -39% | [4] -29.4% | [5] -36.4% | [6] -40%

O=C1CN=CN1
inactive: [1] -8.85% | [2] 8.85% | [3] -0.45% | [4] -12.6% | [5] -7.5% | [6] -5.3%

CN(C)NP(c1ccccc1)c1ccccc1
inactive: [1] -2.55% | [2] -3.8% | [3] -5.95% | [4] -6.1% | [5] -18.2% | [6] 1.1%

COC(=O)Nc1nc2ccccc2[nH]1
inactive: [1] -18.6% | [2] -4.4% | [3] -13% | [4] 4.2% | [5] 2.45% | [6] 7.15%

CC(O)C[N+](=O)[O-] (configuration not stated)
inactive: [1] 5.35% | [2] 8.65% | [3] -4.6% | [4] -23% | [5] 8.5% | [6] 4.8%

CC(C)C(CC[C@@H](C)C1CC[C@@]2(C)C3=C(CC[C@]12C)[C@@]1(C)CC[C@H](O)C(C)(C)[C@@H]1CC3)S[As](C)C (some centres not stated)
inactive: [1] 40.4% | [2] -0.5% | [3] 26.7% | [4] 31.6% | [5] -4.35% | [6] 32.8%

N#Cc1cccc([N+](=O)[O-])c1
inactive: [1] -17.7% | [2] 0.3% | [3] -26.6% | [4] 30.8% | [5] -9.7% | [6] -18.9%

[C-]#[O+].[C-]#[O+].[C-]#[O+].[Mo].c1ccc([PH+](CC[As](c2ccccc2)c2ccccc2)CC[As](c2ccccc2)c2ccccc2)cc1
inactive: [1] 11.4% | [2] 9.45% | [3] 21.1% | [4] 19.2% | [5] 6.7% | [6] 28.9%

c1ccc(C2=NC(c3ccccc3)N3CC23c2ccccc2)cc1 (configuration not stated)
inactive: [1] 12.8% | [2] 15.2% | [3] 5.05% | [4] -7.6% | [5] 15.2% | [6] 24.4%

CCC(C)C(CC)C(=O)NC(N)=O (configuration not stated)
inactive: [1] 4.4% | [2] 4.55% | [3] -11.4% | [4] -1.35% | [5] 8.5% | [6] 0.95%

O=C(O)COc1ccccc1
inactive: [1] 10.9% and -7.6% | [2] 9.2% and 1.65% | [3] 5.8% and -36.2% | [4] -16.6% and 6.7% | [5] -10.2% and -17.4% | [6] -13.2% and -0.15%

O=C1NC(=O)C(F)C(O)N1 (configuration not stated)
inactive: [1] -22.8% | [2] -17.8% | [3] -6.15% | [4] -14.8% | [5] 16.1% | [6] -8.2%

Cc1ccc(C2=CCNCC2)cc1
inactive: [1] -9.45% | [2] -24.3% | [3] -4.3% | [4] 6.75% | [5] -12% | [6] -2.65%

O=C1NC(=O)C(=C2C(=O)COC2=O)C(=O)N1
inactive: [1] -4.4% | [2] -16.6% | [3] -13.8% | [4] -1.7% | [5] -2.8% | [6] -19.5%

O=[As](O)(O)c1ccccc1Cl
inactive: [1] 14.1% | [2] -13.4% | [3] -32.1% | [4] 4.55% | [5] 3.2% | [6] 16.6%

CC1C(=O)OC2CC[N+]3([O-])CC=C(COC(=O)C(C)(O)C1(C)O)C23 (configuration not stated)
inactive: [1] -0.6% | [2] -37.2% | [3] -14.7% | [4] -5.25% | [5] -9.25% | [6] -84.4%

O=C(Nc1ccccc1Cl)OCC(Cl)(Cl)Cl
inactive: [1] -15.3% | [2] 2% | [3] 16.1% | [4] -19.9% | [5] 19.8% | [6] -11.2%

CCCCNC(c1ccc(OC)cc1)C(O)c1ccc(OC)cc1 (configuration not stated)
inactive: [1] 2.35% | [2] -17.3% | [3] -2.95% | [4] -25.6% | [5] 7.1% | [6] -14.1%

COc1ccc2c(c1)-c1c(ccc(OC)c1OC(=O)C(=O)c1ccccc1)CC(Cl)N(C)CC2.[O]=[Cr](=[O])([OH])[OH] (configuration not stated)
inactive: [1] -18.3% | [2] -0.55% | [3] -19.5% | [4] -17% | [5] -1.3% | [6] -1.25%

O=P1(CCBr)NCCCO1 (configuration not stated)
inactive: [1] -5.25% | [2] 14.6% | [3] -3.6% | [4] -59.4% | [5] -10.4% | [6] 7.5%

O=S(=O)(O)O/N=C(\Cc1ccccc1)SC1OC(CO)C(O)C(O)C1O (configuration not stated)
inactive: [1] -2.45% | [2] -7.1% | [3] -2.55% | [4] -7% | [5] -0.75% | [6] -3.25%

CC(=O)[CH-]C(C)=O.CC(=O)[CH-]C(C)=O.CC(=O)[CH-]C(C)=O.[Ga+3]
inactive: [1] 28.6% | [2] 13.9% | [3] 15.3% | [4] 42.6% | [5] 31.1% | [6] 18.6%

CCCCCCCCCCCC[C@@H](O)[C@H]1CC[C@H]([C@H](O)CCCC[C@H](O)CCCCC[C@@H](O)CC2=C[C@H](C)OC2=O)O1
inactive: [1] 10% | [2] -7.05% | [3] -20.8% | [4] -7.5% | [5] -1.65% | [6] -41.2%

COC1CC(OC2OC(CO)C(O)C(O)C2O)/C(=C\C#N)C(O)C1OC (configuration not stated)
inactive: [1] 1.95% | [2] -3.05% | [3] 1.8% | [4] 9.25% | [5] 2.35% | [6] -58.2%

COP(=O)(NC12CC3CC(CC(C3)C1)C2)OC
inactive: [1] -4.75% | [2] 5.45% | [3] -13.4% | [4] 15.7% | [5] -1.1% | [6] -16.7%

COCCCNP(=O)(OC(C)C)OC(C)C
inactive: [1] 0.75% | [2] 0.85% | [3] 8.6% | [4] 5.8% | [5] 9.2% | [6] 14.8%

COc1ccc2c(c1O)[C@@]13CCN(C)[C@@H](C2)[C@H]1CC(C)C(=O)C3 (some centres not stated)
inactive: [1] 5.65% | [2] -30.6% | [3] 8.55% | [4] 17.2% | [5] -0.6% | [6] -2.5%

CN(C)/N=C(\CCN1CCCC1)CC(c1ccccc1)c1c(O)c2ccccc2oc1=O (configuration not stated)
inactive: [1] 55% | [2] 35.6% | [3] 63.1% | [4] 48% | [5] 49.9% | [6] 50.3%

N#CC(C#N)=Cc1cccc(C#N)c1
inactive: [1] -0.75% | [2] 21.4% | [3] -2.85% | [4] 19.1% | [5] -4.75% | [6] 3.45%

CC(=O)O
inactive: [1] 2.15% | [2] -13% | [3] 7.5% | [4] 4.05% | [5] 1.45% | [6] 0.55%

CSP(=S)(SC)SC
inactive: [1] 24% | [2] -5.7% | [3] 13.4% | [4] 22.1% | [5] -7.95% | [6] -15.8%

CC1CC2CCC1(CO)CN2 (configuration not stated)
inactive: [1] -0.45% | [2] 2.3% | [3] 0.1% | [4] 4.65% | [5] 0.85% | [6] 3.9%

O=[N+]([O-])c1ccc(OCc2ccc(COc3ccc(S(=O)(=O)F)cc3)cc2)c(Cl)c1
inactive: [1] -0.6% | [2] -8.15% | [3] -2.3% | [4] -6.35% | [5] -7.6% | [6] -7.5%

O=CC=O
inactive: [1] 33.1% | [2] 17.6% | [3] 24.4% | [4] 21.6% | [5] 33.9% | [6] 28.4%

Cc1cccc(C(=O)[O][Pb]([CH3])([CH3])[CH3])c1
inactive: [1] 16.1% | [2] -53.7% | [3] 21% | [4] -20% | [5] -9.65% | [6] 36.2%
